RMI-FANCM inh: disruptors of RMI1/RMI2 association with MM2 peptide – biochemical, fluorescence polarization, human, primary screen; RMI core complex (RMI1/RMI2) binding to FANCM MM2 peptide, human; RMI core complex with F-MM2 peptide; stronger effect = lower value; FP signal (polarization) at 33 µM; 70,000 compounds, 0.58% hits; in the data active = FP signal below about 40
Numbers stand for hits; . = inactive; ! = repeats disagree. The sample as a whole holds a higher share of hits than the screen did.

SMILES | RMI-FANCM inh
CCc1ccc(-c2noc(CN3C(=O)COc4ccc(C)cc43)n2)cc1 | .
O=S(=O)(Nc1ccc(OC(F)F)cc1)c1cccc2nonc12 | .
Cc1c(O)ccc2c(CN3CCC4(CC3)OCCO4)cc(=O)oc12 | 25
CC1(C)CC(=O)C2=C(C1)Nc1[nH]c(=S)[nH]c(=O)c1C2c1ccc2c(c1)OCO2 (stereo unspecified) | .
COC(=O)N1CCc2c(sc(NC(=O)c3ccc4ncsc4c3)c2C(N)=O)C1 | .
COC(=O)c1ccc2c(c1)C(=O)/C(=C/c1ccc(O)c(OC)c1)O2 | .
CCN1CCN(c2nc3ccc(OC(=O)c4cccc(N5C(=O)CCC5=O)c4)cc3s2)CC1 | .
O=Cc1cnc2ccccc2n1 | .
CCCCCCCCCCCCCO | .
CC(=O)NNC(=O)CCN1C(=O)S/C(=C\c2ccc(C)cc2)C1=O | .
COc1ccc(NC(=O)CSc2ccc(NC(=O)c3ccc(C)cc3)nn2)cc1OC | .
NC(=O)C1CCN(S(=O)(=O)c2ccc(N3CCOCC3)nc2)CC1 | .
Cc1cc(NC(=O)c2cc3ccccc3c(=O)s2)no1 | .
COc1ccc(CC(=O)Nc2ccc(N3CCCC3=O)c(C)c2)cc1OC | .
O=C(O)c1ccccc1Nc1ccccc1 | .
CC(C)n1c(SCc2nc(-c3ccc(Br)cc3)no2)nc2ccccc2c1=O | .
CC(=O)NNC(=O)c1cccn(Cc2ccc(F)cc2)c1=O | .
CCn1c(/C=N\Nc2nc3ccccc3s2)nc2ccccc21 | .
Brc1ccc(-c2ccc(Br)s2)s1 | .
O=C(O)C1C2C=CC(C2)C1C(=O)Nc1ccc(-c2csnn2)cc1 (stereo unspecified) | .
O=C(CSc1ccc(-c2cccs2)nn1)Nc1nccs1 | .
CN(/N=C\c1cc(Cl)cc(Cl)c1O)c1ccc([N+](=O)[O-])cn1 | .
c1ccc2c(c1)Nc1nc3ccccc3nc1O2 | .
Fc1cc2[nH]cnc2cc1Cl | .
Cn1c(=O)n(Cc2ccc(F)cc2)c(=O)c2c(N3CCN(C(=O)C4CC4)CC3)ccnc21 | .
SMILES | RMI-FANCM inh
C=CCn1c(SCC(=O)c2cc(C)n(-c3ccc(C)c(C)c3)c2C)nc2scc(-c3ccc(F)cc3)c2c1=O | .
COc1ccc(-c2noc(CSc3nc4ccsc4c(=O)n3C)n2)cc1 | .
C[C@H](NC(CCc1ccccc1)C(=O)O)C(=O)N1CCC[C@H]1C(=O)O (stereo partly specified) | 34
O=c1ccc2cc(N=Cc3cc(Cl)cc(Cl)c3O)ccc2o1 | 30
COc1ccccc1-c1cnn2c(N3CCN(Cc4ccccc4)CC3)cc(C)nc12 | .
OC(c1nc2ccccc2[nH]1)C(O)c1nc2ccccc2[nH]1 (stereo unspecified) | .
O=c1cc(-c2ccccc2)oc2cc(O)cc(O)c12 | .
CCCC(=O)NCCc1ccc2c(c1)CCCN2CCC | .
Cc1ccc(Cn2cnc3c(cnn3CCNC(=O)Cc3cccc(C)c3)c2=O)cc1 | .
CCOC(=O)c1ccc(N=Cc2ccc(OC(=O)c3ccc(F)cc3)c(OC)c2)cc1 | .
Nc1nc2[nH]c(=O)cnc2c(=O)[nH]1 | .
NC[C@@H]1O[C@H](O[C@H]2[C@@H](O)[C@H](O[C@@H]3[C@@H](O)[C@H](N)C[C@H](N)[C@H]3OC3O[C@H](CO)[C@@H](O)[C@H](O)[C@H]3N)O[C@@H]2CO)[C@H](N)[C@@H](O)[C@@H]1O (stereo partly specified) | 4
O=C(Nc1scc2c(C(=O)O)nn(-c3ccc(C(F)(F)F)cc3)c(=O)c12)c1c(F)cccc1Cl | .
CS(=O)(=O)N1CCCC1C(=O)N1CCN(c2nc3c(Cl)cccc3s2)CC1 (stereo unspecified) | .
O=C1CNC(=S)N1Cc1ccco1 | .
CCCN1CCCc2cc(CCNC(=O)C(=O)Nc3ccccc3OCC)ccc21 | .
O=C(Cc1ccc(F)cc1)Nc1nc(-c2ccccc2)c(C(=O)c2ccccc2)s1 | .
COC(=O)c1cc(Cl)c(NC(=O)CN2C(=O)c3ccccc3C2=O)cc1OC | .
O=Cc1cccc2cccnc12 | .
CCOc1ccc(-c2noc(CSc3nc4ccsc4c(=O)n3C3CC3)n2)cc1 | 39
CCN1CCCc2cc(CCNC(=O)c3ccccc3C(F)(F)F)ccc21 | 0
Cc1cc(C)c(S(=O)(=O)Nc2cc(Cl)c(O)c3ccccc23)cc1C | 25
O=[N+]([O-])c1ccccc1O[C@@H]1O[C@H](CO)[C@H](O)[C@H](O)[C@H]1O | .
CN(CC(=O)NCCc1ccccc1)S(=O)(=O)c1cccc2cnccc12 | .
CCOC(=O)c1c(C)oc2c1c1c(c3ccccc32)OCN(C2CCCCC2)C1 | 31
SMILES | RMI-FANCM inh
COc1ccc(C(O)P(=O)(OC2CC(C)CCC2C(C)C)OC2CC(C)CCC2C(C)C)cc1 (stereo unspecified) | .
O=C(CSc1nccc(-c2cccs2)n1)N1CCOCC1 | .
COc1ccc(-c2nnc3ccc(OCCNC(=O)Cc4ccc(Cl)cc4)nn23)cc1 | .
N#CC(=C1SCCS1)c1ccc([N+](=O)[O-])cc1 | .
CC(C)(C)OC(=O)N1CCCN(C(=O)c2ccc([N+](=O)[O-])cc2)CC1 | .
COc1ccc(C)cc1S(=O)(=O)NCC1(c2cccs2)CCCC1 | .
NC(=O)C1Cc2ccccc2N1C(=O)Nc1cccs1 (stereo unspecified) | 28
Cc1nc2c(sc3cccc(F)c32)c(=O)n1CC(=O)Nc1cccc(F)c1 | .
COC(=O)c1ccc2nsnc2c1 | .
CCOC(=O)CCC(=O)OC1C(OC2C(C)C(OC3CC(C)(OC)C(O)C(C)O3)C(C)C(=O)OC(CC)C(C)(O)C(O)C(C)C(=O)C(C)CC2(C)O)OC(C)CC1N(C)C (stereo unspecified) | .
COc1ccc(C2SCC3C(=O)N(c4ccccc4)C(=S)N32)cc1O (stereo unspecified) | .
Cc1cccnc1NC(=O)c1ccc(=O)n(Cc2cccc(F)c2)n1 | .
NC(=O)C1Cc2ccccc2N1C(=O)c1cccs1 (stereo unspecified) | .
O=C(Nc1cc(Cl)c(Cl)cc1Cl)c1cccn(OCc2ccc(F)cc2)c1=O | .
O=C(O)c1cc(O)c2c(c1)[C@@H]([C@@H]1c3cc(C(=O)O)cc(O)c3C(=O)c3c(O[C@H]4O[C@H](CO)[C@@H](O)[C@H](O)[C@H]4O)cccc31)c1cccc(O[C@H]3O[C@H](CO)[C@@H](O)[C@H](O)[C@H]3O)c1C2=O | 34
CCCS(=O)(=O)N1CCC(c2nnc(Cc3ccc(OC)cc3)s2)CC1 | .
Oc1c(Cl)cc(Cl)cc1C=Nc1cccc2cccnc12 | 27
Cc1cc(O)c2c(CN3CCN(Cc4ccc5c(c4)OCO5)CC3)cc(=O)oc2c1 | .
Cc1c(Cl)cccc1NC(=O)C(=O)NCCCCN1CCOC(c2ccccc2)C1 (stereo unspecified) | .
COc1ccc(C(=O)N2CCc3cc(S(=O)(=O)N4CCOCC4)ccc32)cc1 | .
N#Cc1c(N=Cc2cc(Br)cc(Br)c2O)sc2c1CCCC2 | .
O=C(CCCn1nc(-c2ccco2)ccc1=O)NCc1ccco1 | .
Cc1cc(NS(=O)(=O)c2ccc(NC(=O)c3oc4cc(C)c(C)cc4c3C)cc2)nc(C)n1 | 17
O=c1/c(=C\c2ccc(Cl)cc2)sc2nc(-c3ccc(Cl)cc3)nn12 | .
CCN(CC)c1ccc(C=Nc2sc3c(c2C#N)CCCC3)c(O)c1 | 18
O=C(CSc1nc(=O)n(CCCO)c2c1CCC2)NCc1ccc(F)cc1 | .
Nc1nc2ncc(=O)[nH]c2c(=O)[nH]1 | 26
COC(=O)/C(C#N)=C(\C#N)c1ccc(Br)o1 | 26
COC(=O)c1ccccc1NS(=O)(=O)c1cc(S(=O)(=O)Nc2ccccc2C(=O)OC)c2cccc3c2c1NC3=O | 30
O=C(Nn1cnc2c(cnn2-c2cccc(Cl)c2)c1=O)c1ccc(F)c(F)c1 | .

High-throughput results (PubChem BioAssay)
